Reference: PubChem BioAssay (NCI)
Where “and” joins values, the source holds several entries; their conditions need not be identical. Equal entries are not always repeated. The panel holds about 79,000 compounds, 15% with a hit somewhere; the sample as a whole holds those more often. Cut-off read from the data, not from the text of the source: active = growth inhibition above about 70%; inactive = the rest.

What was measured:
[1] = NCI Yeast Anticancer Drug Screen. Data for the rad50 strain (AID 155);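 note: 0% = growth of vehicle-only cultures of the same strain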; conditions: S. cerevisiae rad50 strain growth inhibition; at 50.0 µM; hits give high values
Outline: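 DNA repair mutant yeast, compound exposure, growth read-out; inhibition is taken relative to vehicle.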

[2] = NCI Yeast Anticancer Drug Screen. Data for the mec2-1 strain (AID 157); conditions: S. cerevisiae mec2-1 strain, at 50.0 µM, hits give high values
Outline: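 mec2-1 yeast strain, carrying an alteration in DNA damage repair or cell cycle control, was exposed to compounds; growth inhibition was measured relative to vehicle-treated controls.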

[3] = NCI Yeast Anticancer Drug Screen. Data for the sgs1 mgt1 strain (AID 161);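 note: 0% = growth of cultures given vehicle only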; conditions: S. cerevisiae sgs1 mgt1 strain, at 50.0 µM, hits give high values
Outline: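 Percent growth inhibition was derived by comparing compound-exposed mutant yeast with vehicle-exposed cultures. The strain carries alterations in DNA damage repair.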

[4] = NCI Yeast Anticancer Drug Screen. Data for the cln2 rad14 strain (AID 165);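 note: 0% = growth equal to vehicle treated cultures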; conditions: S. cerevisiae cln2 rad14 strain, at 50.0 µM, hits give high values
Outline: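 Yeast carrying cln2 and rad14 alterations (cell cycle control and DNA damage repair) were exposed to compounds. Growth inhibition was measured against vehicle-treated controls.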

[5] = NCI Yeast Anticancer Drug Screen. Data for the bub3 strain (AID 167); conditions: S. cerevisiae bub3 mutant strain, at 50.0 µM, hits give high values
Outline: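 In this screen, a yeast mutant lacking normal mitotic checkpoint function is challenged with compound. Relative growth versus vehicle gives the inhibition value.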

[6] = NCI Yeast Anticancer Drug Screen. Data for the mlh1 rad18 strain (AID 175); conditions: S. cerevisiae mlh1 rad18 strain growth inhibition; at 50.0 µM; hits give high values
Outline: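 Growth inhibition of the yeast strain was measured after compound exposure and expressed relative to vehicle-treated controls. The strain carries defined defects in DNA damage repair.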

Measured: growth inhibition

O=C(O)c1ccc(Cl)c(Cl)c1.[Ni]
inactive: [1] -19.1% | [2] -16.4% | [3] -4.35% | [4] -11.9% | [5] -23.4% | [6] -19.7%

C[C@]12CCC(=O)C=C1CC[C@H]1[C@@H]3CCC(=O)[C@@]3(C)CC[C@@]12F
inactive: [1] -2.35% | [2] -6.1% | [3] 2.25% | [4] -31.8% | [5] -3.7% | [6] -5.75%

c1cc[c]([Ge]([c]2ccccc2)[c]2ccccc2)cc1.c1cc[c]([Ge]([c]2ccccc2)[c]2ccccc2)cc1
inactive: [1] 7.75% | [2] 1.45% | [3] -1.7% | [4] -4% | [5] 4.8% | [6] -3.65%

CC(=O)[O-].N.N.N.N.[Co+3].[O-][Cl+3]([O-])([O-])[O-].[OH3+]
inactive: [1] -2.35% | [2] 7.3% | [3] -1.45% | [4] 16.1% | [5] 21.9% | [6] 2.7%

O=[N+]([O-])c1ccc(O)c(CBr)c1
inactive: [1] 35.5% | [2] -5.15% | [3] 7.55% | [4] 18.6% | [5] 13.9% | [6] 4.95%

CC(C)CC(NC(=O)C(Cc1ccccc1)NC(=O)CNC(=O)CNC(=O)C(N)Cc1ccc(O)cc1)C(=O)O (centres undefined)
inactive: [1] 0.9% | [2] 2.85% | [3] -8.25% | [4] -7.5% | [5] -0.75% | [6] -11.2%

COc1cc2c[n+](C)c3c4cc5c(cc4ccc3c2cc1OC)OCO5
inactive: [1] -11.7% | [2] -37.5% | [3] -28.1% | [4] -5.75% | [5] -26.3% | [6] -33.6%

N.N.N.N.N.N.[I-].[Os]
inactive: [1] 23.5% | [2] 1.45% | [3] 5.4% | [4] 7.6% | [5] 1.25% | [6] -2%

C[C@H](N)[C@H](O)c1ccccc1
inactive: [1] 7.45% and 0.25% | [2] -14.4% and 4.7% | [3] -7.4% and -7.8% | [4] -8.35% and -18.5% | [5] -4.3% and 0.95% | [6] -7.3% and -1.15%

CCN(CCCl)c1cc(CN(C)C)cc(NC(=O)c2ccc(C(=O)Nc3ccccc3)cc2)c1
inactive: [1] 0.7% | [2] -18.4% | [3] 5% | [4] 26.2% | [5] 23.9% | [6] 12.4%

CCCC(=O)O.[Ni]
inactive: [1] 8.1% | [2] -4.05% | [3] -6% | [4] -39.9% | [5] -20.2% | [6] -2.7%

C(#Cc1ccccc1)c1ccccc1
inactive: [1] 29.1% | [2] 5.25% | [3] 20.3% | [4] -13.6% | [5] -11.3% | [6] -3.6%

[Cl][Cd][Cl]
inactive: [1] 54.5% | [2] 25.5% | [3] 2.6% | [4] 35.5% | [5] 13.2% | [6] 2.15%

CC(C)(C)[SH+]CC[SH+]C(C)(C)C.[C-]#[O+].[C-]#[O+].[C-]#[O+].[C-]#[O+].[Cr]
inactive: [1] 13.6% | [2] -19.1% | [3] -7.25% | [4] -4.4% | [5] 3.65% | [6] 3.35%

COP(=O)(OC)OC1C(=O)NC(=O)NC1=O
inactive: [1] 12.3% | [2] 0.25% | [3] -4.15% | [4] 14.2% | [5] 7.2% | [6] 17.9%

COC(=O)C[CH2][Sn]([CH2]CC(=O)OC)([c]1ccccc1)[c]1ccccc1
inactive: [1] 7.95% | [2] 30.7% | [3] -6.7% | [4] -15.7% | [5] 14.4% | [6] -25.4%

CCOC(=O)/C(=C\c1cccc(F)c1)[Se]c1ccccc1
inactive: [1] 29.4% | [2] 7.15% | [3] 21.9% | [4] 8.3% | [5] 46.8% | [6] 36.6%

COc1cc(C2c3cc4c(cc3C(O)[C@H]3COC(=O)C23)OCO4)cc(OC)c1O (some centres undefined)
inactive: [1] -38.8% | [2] -50.8% | [3] -27.1% | [4] -1.8% | [5] -13.9% | [6] 38.6%

N#Cc1ccccc1Cl
inactive: [1] 8.05% | [2] -8.4% | [3] 5.45% | [4] 20.7% | [5] 24.2% | [6] 40%
